# Target: CBL
# Test: pooled miR-30 sensor sort-seq; sequence = guide strand
# Details: shRNA
# Also: reference of the scale not given here.
row,Sequence,sensor-assay potency score (higher = more potent)
1,TTATTGTGAGGGATTGTCTGGA,0.335
2,TTCCTGAGCAAAGAGGACCAGG,-0.903
3,TATCTTGACAAGATAGTACGGA,0.0663
4,TCACCATCCAGAGACAACCAGC,-1.24
5,TTATACATTGCTTCATACGTAC,-0.141
6,ATGCACTTCATGTAGAGCCTGT,0.672
7,TTTGTGAATGAATTTCTGGAGC,-0.665
8,TATCTGAGAGAGTTCGGCGGGC,-0.0196
9,TTACATAGTTGGAATGTGGAGC,0.417
10,TTGCTTAGTTTTCTTCATCAAA,-1.12
11,TTTCTTCATCAAATTCTCCATA,-0.795
12,TTGTTGTAGGATCACCATCCAG,-1.34
13,ATCTTGACAAGATAGTACGGAG,-1.09
14,TGTTGTAGGATCACCATCCAGA,0.05
15,TTGAGGGAACACATACTCGCTG,-0.612

# Target: CBR1
# Test: as above
# Details: shRNA
row,Sequence,sensor-assay potency score (higher = more potent)
1,TTCTGTGCACACATCTCGGGTA,0.677
2,TTAGTAGTACATTAGTGAGTGC,-0.244
3,TTCTCTGAAACAAATTGTCCAT,-0.572
4,TTCAGGAGGATCTTGTCCCCTT,-0.643
5,TCAATTAGTAGTACATTAGTGA,0.828
6,TCTGTGCACACATCTCGGGTAC,-0.133
7,TAAGAGATCATTTTTTTTCTTA,0.534
8,TTGTTTTCATCGTCACTTCAGC,-0.315
9,TCAGTGATGGTCTCACTGCGGA,-1.01
10,ATCGTCGATGTCCAGCTGGTGG,-1.35
11,TTGAATATGAAAGGGTGTGGGA,0.163
12,TTATTAGAGGGAGTAATTCTGT,-0.254
13,TTTGTTTTCATCGTCACTTCAG,0.571
14,TAGTACATTAGTGAGTGCTAAT,-1.35
15,ATTCTGTGCACACATCTCGGGT,-0.951
16,TATGACATTGTAAATGCCCTTT,-0.242
17,TAATTCTGTGCACACATCTCGG,-0.638
18,TCATCGTCACTTCAGCTTGAAT,-1.32
19,TTACGTAGTCAACTGAGTGCGT,0.669
20,TATTAGAGGGAGTAATTCTGTG,-0.602
21,TTTTCATCGTCACTTCAGCTTG,-0.702
22,AATTCTGTGCACACATCTCGGG,-0.452
23,TCTCTGAAACAAATTGTCCATG,-1.29
24,TTCAGCTTGAATATGAAAGGGT,0.264
